From PubChem BioAssay AID651640 (Broad Institute, 2012) come the findings set out here.

The campaign covered roughly 350,000 compounds. About 6,000 (1.7%) were called active. Inconclusive results (about 5%) are left out. What follows is part of a selection rich in actives, with near analogues and random picks from the rest. Values without a mark were called inactive. No stated cut-off is given here; in the data, active means CPE inhibition above about 20% (passing the limit was not always enough); inconclusive means no clear call, values can overlap the other calls; tested in BHK-21 cells.

This assay is described as follows: protection of cells from dengue 2 killing – plate reader, single concentration, primary screen (AID 651640).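 Further: 0% = median of neutral control wells and 100% = median of positive control wells.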 The note with it: DENV2-infected cells, cytopathic effect rescue, at 9.99 µM, active compounds read high. For orientation: Damage to the host cells serves as the signal in cytopathic effect assays.
`O=S(=O)(NC[C@H]1[C@H](c2ccccc2)[C@H](CO)N1CC1CC1)c1ccccc1`: the CPE inhibition is 16.5%.

As to `CN1C(=O)c2cc(NC(=O)C3CCOCC3)ccc2OC[C@@H]2O[C@@H](CC(=O)NCC3CC3)CC[C@@H]21`, the CPE inhibition is -9.75%.

Consider `C[C@H](CO)N1C[C@H](C)[C@H](CN(C)C(=O)C2CCC2)Oc2ncc(C#CCc3ccccc3)cc2C1=O`, for which the CPE inhibition was -7.04%.

Turning to `COC(=O)[C@@H]1[C@@H](CO)[C@@H]2Cn3c(ccc(-c4ccccc4F)c3=O)[C@@H]2N1CC1CCOCC1`, the CPE inhibition is -7.38%.

As to `COc1ccc(S(=O)(=O)Nc2cccc3c2O[C@@H](CN(C)C(=O)Nc2cccc4ccccc24)[C@H](C)CN([C@@H](C)CO)C3=O)cc1`, the CPE inhibition was -9.92%.

With `Cc1ccc(-c2cc(=O)c3ccc(Cl)cc3[nH]2)cc1`, the CPE inhibition is 0.541%.

Take `C/C=C/c1ccc([C@@H]2[C@@H](CN(C)C(C)=O)N(C(=O)C3CC3)[C@H]2CO)cc1`: the CPE inhibition was 41.4% (active).

Regarding `C[C@@H]1CCCCO[C@H](CN(C)Cc2ccccc2)[C@H](C)CN([C@@H](C)CO)C(=O)c2cc(NC(=O)Nc3cccc4ccccc34)ccc2O1`, the CPE inhibition is -25.3%.

On to `COc1ccc2c3c([nH]c2c1)[C@@H](CO)N(Cc1cccc(F)c1)CC31CN(CC2CC2)C1`, for which the CPE inhibition was 2.63%.

`CCC(=O)N1CC2(CN(C(=O)Nc3ccccc3F)C2)c2c([nH]c3cc(OC)ccc23)[C@H]1CO`: the CPE inhibition is 10.3%.

`C[C@@H]1CN([C@H](C)CO)C(=O)c2cccc(NC(=O)c3cnccn3)c2O[C@@H]1CN(C)Cc1ccncc1`: the CPE inhibition was 5.84%.

Turning to `CC(=O)N(C)C[C@@H]1Oc2ncc(C#Cc3ccc(F)cc3)cc2C(=O)N([C@H](C)CO)C[C@@H]1C`, the CPE inhibition is 28.5% (active).

Turning to `O=C(C1CCCN(S(=O)(=O)c2ccccc2)C1)N1CCN(c2ccc(F)cc2)CC1` (stereo unspecified), the CPE inhibition is -0.979%.

With `CCS(=O)(=O)Nc1ccc(C(=O)NCCSc2ccccc2)cc1`, the CPE inhibition is 32% (active).

Consider `COc1ccc(CN2[C@H](CO)[C@@H]3c4ccccc4N(C(=O)C4CC4)C[C@@H]32)cc1`, for which the CPE inhibition was 26.1% (active).

With `CCCNC(=O)N1[C@@H](C#N)[C@H](c2ccc(-c3ccc(C(=O)N(C)C)cc3)cc2)[C@@H]1CO`, the CPE inhibition is -5.96%.

On to `C[C@H]1CN([C@@H](C)CO)C(=O)c2cccc(NC(=O)C3CCOCC3)c2O[C@H]1CN(C)S(C)(=O)=O`, for which the CPE inhibition was 12.7%.

With `C[C@H]1CCCCO[C@@H](CN(C)Cc2ccc3c(c2)OCO3)[C@@H](C)CN([C@@H](C)CO)C(=O)c2cc(NC(=O)c3ccccc3)ccc2O1`, the CPE inhibition was -5.55%.

As to `COc1ccc(CN2[C@@H](CC(=O)O)c3cc(F)ccc3S2(=O)=O)cc1`, the CPE inhibition is -4.72%.

Take `CS(=O)(=O)N1[C@H](C#N)[C@H](c2ccc(C#CC3CC3)cc2)[C@H]1CO`: the CPE inhibition is 4.72%.

For the compound `CCN1[C@@H]2c3ccc(C4=CCCC4)c(=O)n3C[C@@H]2[C@@H](CO)[C@@H]1C(=O)NCc1ccccn1`, the CPE inhibition is -1.73%.

`O=S(=O)(c1ccccc1)N1CCCCN2[C@@H](CO)[C@H](c3ccc(C#Cc4cccnc4)cc3)[C@@H]2C1`: the CPE inhibition is 17.6%.

Turning to `CN(C)CC(=O)N[C@@H]1CC[C@H](CC(=O)O)O[C@H]1CO`, the CPE inhibition is 8.44%.

On to `COc1ccc(S(=O)(=O)N(C)C[C@H]2OCCCC[C@@H](C)Oc3ccc(NC(=O)c4ccncc4)cc3C(=O)N([C@H](C)CO)C[C@@H]2C)cc1`, for which the CPE inhibition is -4.42%.

As to `CCC(=O)Nc1ccc2c(c1)OC[C@H](C)N(C(=O)c1ccncc1)C[C@H](C)[C@H](OC)CN(C)C2=O`, the CPE inhibition is -6.05%.

Regarding `C[C@@H](NC(=O)C[C@@H]1CC[C@H]2[C@@H](COC[C@@H](O)CN2C(=O)Nc2cccc(F)c2)O1)c1ccccc1`, the CPE inhibition was 4.9%.

On to `CCCNC(=O)Nc1ccc2c(c1)C(=O)N(C)[C@H]1CC[C@H](CC(=O)NCC3CCCCC3)O[C@@H]1CO2`, for which the CPE inhibition is 7.7%.

As for `C[C@@H]1CN([C@@H](C)CO)S(=O)(=O)c2ccc(Br)cc2O[C@H]1CN(C)S(=O)(=O)c1ccccc1`, the CPE inhibition is -1.43%.

As to `C[C@@H]1CN([C@@H](C)CO)C(=O)c2cc(NC(=O)Nc3ccc(C(F)(F)F)cc3)ccc2O[C@@H]1CN(C)Cc1ccncc1`, the CPE inhibition is 31.1% (active).

For the compound `Cc1ccc(CC2(C)C(=O)Nc3ccc(OC(F)(F)F)cc32)cc1` (stereo unspecified), the CPE inhibition is 6.39%.

Consider `C/C=C/c1cccc(-c2nc(C(=O)NCCN3CCCCC3)cc3c2[C@@H](CCO)N([S@](=O)C(C)(C)C)C3)c1`, for which the CPE inhibition is 8.26%.

Consider `COc1ccccc1C(=O)Nc1ccc2c(c1)OC[C@@H](C)NC[C@H](C)[C@@H](OC)CN(C)C2=O`, for which the CPE inhibition was -3.53%.

Regarding `CS(=O)(=O)N1[C@H](C#N)[C@H](c2ccc(C#CC3CCCC3)cc2)[C@H]1CO`, the CPE inhibition was 28.9% (active).

On to `CCCCCCN1CCN(C2CN(Cc3cn(Cc4ccc(F)cc4)nn3)S(=O)(=O)C2)CC1` (stereo unspecified), for which the CPE inhibition is -0.218%.

`CCOc1ncccc1C(=O)NNC(=O)c1cccc(S(=O)(=O)Nc2ccccc2OC)c1`: the CPE inhibition was 23.7% (active).

Take `COCC(=O)N1CCC2(CC1)CN(C(=O)Nc1ccccc1F)[C@@H](CO)c1c2c2ccc(OC)cc2n1C`: the CPE inhibition is -0.316%.

Turning to `C[C@H]1CN([C@@H](C)CO)C(=O)c2c(c3ccccc3n2C)-c2ccccc2CO[C@H]1CN(C)Cc1ccc2c(c1)OCO2`, the CPE inhibition was -9.95%.

As for `O=C(Cc1ccncc1)Nc1ccc2c(c1)[C@@H]1C[C@H](CC(=O)N3CCCCC3)O[C@H](CO)[C@@H]1O2`, the CPE inhibition was -1.67%.

On to `CCN(CC(=O)NCc1cccs1)C(=O)/C=C/c1ccc(C)cc1`, for which the CPE inhibition was 13.7%.

As to `CNC[C@@H]1Oc2cc(C#CC3CCCC3)ccc2S(=O)(=O)N([C@@H](C)CO)C[C@@H]1C`, the CPE inhibition was 3.46%.

Regarding `CO[C@H]1CN(C)C(=O)c2cc(NS(=O)(=O)CC(F)(F)F)ccc2OC[C@@H](C)N(C(=O)c2ccc3c(c2)OCO3)C[C@@H]1C`, the CPE inhibition is 15.3%.

With `O=C(OCC(=O)N1CCOCC1)c1ccc(N2CCOCC2)c([N+](=O)[O-])c1`, the CPE inhibition was 2.84%.

`CCCNC(=O)N1CC2(C1)CN(Cc1cccc(F)c1)[C@@H](CO)c1[nH]c3cc(OC)ccc3c12`: the CPE inhibition is 136% (active).

Consider `CC(C)NC(=O)N1[C@H](CO)[C@@H]2c3ccccc3N(C(=O)c3ccccc3F)C[C@@H]21`, for which the CPE inhibition is 54.6% (active).

Turning to `COC(=O)N1Cc2ccnnc2CC1c1ccccc1Br` (stereo unspecified), the CPE inhibition was -2.73%.

On to `CCOC(=O)C(Cc1ccccc1)NC(=O)CCC(=O)c1ccc(OC)cc1` (stereo unspecified), for which the CPE inhibition was -0.51%.
